PD-1 reverse act: reversal of PD-1 mediated T-cell inhibition | primary human CD4 T cells, PD-L1 beads, CellTiter-Glo 96 h | activation, % (concentration not given with the values) | 29,000 tested, under 10 active | AID 2316; call rule not given here;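 further: 0% = median vehicle wells and 100% = positive control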
NOMO-1 viab: STK33 inhibitor candidate reducing NOMO-1 cell viability | inhibition, % (test concentration not listed) | NOMO-1 AML viability, CellTiter-Glo luminescence, 72 h | actives 7.5% (n = 37,000) | AID 2330; in the data active means inhibition above about 80%
U2OS ROS induce: raises reactive oxygen species in U2OS cancer cells; U2OS ROS induction, H2DCF-DA fluorescence; ROS induction (% of piperlongumine), % at 10 µM; actives 2% (n = 46,000); AID 624156; in the data active means ROS induction above about 79%, passing the limit was not always enough;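 further: 0% = DMSO vehicle median and 100% = reference compound median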
* marks the source's active call; other numbers are inactive results; ? = inconclusive; . = not tested or not shown. Many of the other results were omitted from the sample, so hits are more common in it than they were.

SMILES	PD-1 reverse act	NOMO-1 viab	U2OS ROS induce
C[C@@H]1CN([C@H](C)CO)C(=O)Cc2cc(N(C)C)ccc2O[C@@H]1CN(C)C(=O)NC1CCCCC1	-0.7	6.4	108.3*
CC(C)(C)c1oc(C(=O)Nc2ccc3c(c2)oc2ccccc23)cc1COCC(F)(F)F	.	.	24.1
COc1ccc(NC(=O)Nc2cccc3c2O[C@@H](CN(C)Cc2ccccc2)[C@H](C)CN([C@H](C)CO)C3=O)cc1	-8.1	117.0*	9.1
Cc1ccccc1NC(=O)Nc1sc(NS(=O)(=O)c2ccccc2)nc1C	.	.	-14.2
COCCOC(=O)N1C(=O)[C@@]2(c3cc(C#CCC(C(=O)OC)C(=O)OC)ccc31)[C@H](C(=O)N1CCN(c3ncccn3)CC1)[C@H]1C(=O)O[C@H](c3ccccc3)[C@H](c3ccccc3)N1[C@@H]2c1ccc(O)cc1	.	.	50.1
Cc1cccc(NC(=O)CSc2nc3c(cc2C#N)C(=O)CC(C)(C)C3)c1	.	.	13.4
Cc1cccc(CN2CCC(CNC(=O)c3cc4c(=O)[nH]c5ccc(C)cc5c4s3)CC2)c1	.	.	1.7
C=C1C(=O)O[C@@H]2/C=C(/CO[C@@H]3O[C@H](CO)[C@@H](O)[C@H](O)[C@H]3O)CC/C=C3\C[C@H](OC3=O)[C@@H]12	1.4	-7.5	-5.2
Nc1ccccc1C(=O)NCc1c(F)cccc1Cl	-0.5	8.9	-4.3
CCC(C(=O)Nc1ccccc1F)n1c(SCc2ccc(F)cc2)nc2ccncc21 (centres undefined)	.	.	17.1
COc1ccc(S(=O)(=O)Nc2ccc3c(c2)CC(=O)N([C@@H](C)CO)C[C@H](C)[C@@H](CN(C)Cc2ccc(C(=O)Nc4ccccc4N)cc2)O3)cc1	-1.0	45.3	1.9
Nc1c2c(nc3ccccc13)CCCC2	.	12.0	1.5
Cc1nn(-c2ccccc2)c2sc(C(=O)NC(=S)NC3CCSC3=O)cc12 (centres undefined)	.	.	30.6
COc1ccccc1CCNC(=O)c1cc(-c2ccccn2)nc2c(C)c(Cl)ccc12	.	101.4*	.
C[C@@H]1CN([C@H](C)CO)C(=O)c2cccc(N(C)C)c2O[C@@H]1CN(C)Cc1ccc(C(=O)Nc2ccccc2N)cc1	-0.3	126.9*	-9.2
C[C@@H]1CN([C@H](C)CO)C(=O)c2cccc(NC(=O)CCCCCC(=O)Nc3ccccc3N)c2O[C@@H]1CN(C)Cc1ccc2c(c1)OCO2	0.3	68.4	-5.5
COc1ccc(OC)c(-n2c(CNC3CCN(Cc4ccccc4)CC3)nc3ccccc3c2=O)c1	.	90.5*	.
CC(=O)N/C(N)=N/c1nc2ccccc2o1	.	.	-11.8
CCOC(CCn1c(=S)[nH]c2cc(C(=O)OC)ccc2c1=O)OCC	.	.	-2.4
COC(=O)C1=C(C)N=C2SCCC(=O)N2C1c1ccccc1 (centres undefined)	.	.	6.7
CCOc1cc([N+](=O)[O-])ccc1NC(=O)CC1Sc2ccccc2NC1=O (centres undefined)	-3.8	110.0*	18.4
Cc1ccc(S(=O)(=O)N(C)C[C@@H]2Oc3ccc(NC(=O)Nc4ccc(C(F)(F)F)cc4)cc3CC(=O)N([C@H](C)CO)C[C@H]2C)cc1	2.2	65.9	12.8
Cc1nnc(SCc2ccc(F)cc2Cl)c2cc3occc3n12	.	.	8.6
CCOC(=O)c1cnn(CCOC(=O)c2ccc(C)cc2)c1NC(=O)c1ccc(C)cc1	.	.	-4.7
CCOC(=O)COc1ccc2c(=O)c(-c3ccccc3OC)c(C(F)(F)F)oc2c1	-4.4	93.2*	68.5
SMILES	PD-1 reverse act	NOMO-1 viab	U2OS ROS induce
O=C1c2ccccc2C(=O)N1[C@H]1CCN(Cc2ccc(OCCO)cc2)C1	.	.	41.9
COC(=O)c1ccc(C(=O)OC)c(NC(=O)c2cnn3c(C(F)F)cc(-c4ccc(C)cc4)nc23)c1	1.2	?	-9.9
Cc1cc(C)cc(CC(CC(=O)O)C(=O)NCc2ccccc2)c1 (centres undefined)	.	.	7.0
CNS(=O)(=O)c1ccc(C)c(-c2nnc3c4ccccc4c(C)nn23)c1	.	.	14.5
CC1(C)Cc2c(sc(NC(=O)C(c3ccccc3)c3ccccc3)c2C#N)CO1	0.7	51.1	23.1
COc1ccc(CC(=O)Nc2c3c(nn2-c2ccc(C)cc2)CSC3)cc1	.	.	-16.5
COc1ccc(Cn2cc(-c3ccccc3)nn2)cc1	.	.	-0.3
COC(=O)c1cccc(NC(=O)CN(c2cccc(F)c2)S(C)(=O)=O)c1C	.	97.6*	.
CCCC(O)/C(=C/C1=C(C(=O)CC(CC(=O)O)OC(N)=O)C(=O)c2cccc(O)c2C1=O)CC(C(=O)O)[N+](C)(C)C (centres undefined)	-15.7	108.3*	-2.5
Cc1cccc(NC(=O)CSc2cn(Cc3cccc(F)c3)c3ccccc23)c1C	.	.	-5.2
COc1ccc([Si](C)(C)[C@@H]2[C@@H](CCn3cc(CCO)nn3)O[C@]3(C(=O)N(Cc4ccc(N5CCOC5=O)cc4)c4ccccc43)[C@H]2C)cc1	.	.	39.2
O=C1CCCCC1Sc1nc2ccccc2s1 (centres undefined)	.	.	-2.4
CC1CCCC(C)N1C(=S)NCCCN1CCOCC1 (centres undefined)	0.4	109.7*	32.1
CCOC(=O)CN1C(=O)/C(=C\c2ccc(OC)c(Br)c2)Sc2ccccc21	.	.	45.3
C[C@@H]1CCCCO[C@H](CN(C)Cc2ccc(C(F)(F)F)cc2)[C@@H](C)CN([C@H](C)CO)C(=O)c2cc(NS(=O)(=O)c3ccccc3)ccc2O1	.	95.3*	30.1
O=C(CSc1nc2ccccc2o1)NCC12CC3CC(CC(C3)C1)C2	.	.	-2.1
C=C1C(=O)OC2CC1C(OC(C)=O)C/C(C)=C\CC/C(C)=C\CC[C@]2(C)O (some centres undefined)	.	111.2*	45.6
C=CCn1c(SCC(=O)O)nnc1-c1ccc2c(c1)OCO2	.	.	-6.0
Cc1ccc(-n2sc3ccccc3c2=O)cc1	-5.7	140.6*	-13.8
O=C1c2c(O)ccc(O)c2C(=O)c2c(NCCNCCO)ccc(NCCNCCO)c21	.	120.1*	-7.0
Nc1ccc(S(=O)(=O)C(F)(F)F)cc1	-0.1	-8.5	5.5
O=C1/C(=C/c2ccccn2)CC/C1=C\c1ccccn1	-3.9	134.7*	55.8
Cc1cccc(N2C(=O)c3ccc(C(=O)Nc4c[nH]c(=O)[nH]c4=O)cc3C2=O)c1C	0.5	-12.6	-8.2
Cc1ccc(-c2noc(CN(C(=O)c3ccccc3-c3ccccc3)C(C)C)n2)cc1	.	87.4*	.
CC(C)CCNC(=O)c1cccc2c1-c1ccccc1C2=O	-0.4	19.6	14.2
O=C(O)C1CCC(Cn2c(SCc3ccccc3Cl)nc3ccsc3c2=O)CC1 (centres undefined)	.	.	34.6
Cc1ccccc1C(=O)NC(=S)Nc1ccc(-c2nc3ccccc3o2)cc1	.	.	14.8
